# Values joined by “and” are separate entries in the source; they are usually repeats but may differ in a detail not shown here. Equal values may be shown once. Active and inactive are the calls of the source. Unless noted, no stated cut-off is given here; in the data, active means inhibition above about 80%; inactive means the rest.
# What was measured:
# [1] = target: 6-phosphogluconate dehydrogenase, decarboxylating (Homo sapiens) (UniProt P52209); assay: 6PGD enzyme inhibitors, primary screen, biochemical, human, recombinant enzyme, NADPH absorbance (AID 1159550;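 active means at least 20% inhibition of 6-phosphogluconate dehydrogenase activity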); conditions: recombinant 6PGD, NADPH absorbance 341 nm; at 10 µM; stronger effect = higher value
# [2] = sensitizers of A549 cells to miR-34 induction, primary screen, imaging, A549 dox-inducible miR-34, nuclei and caspase counts (AID 1347080;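 active means compounds whose cell count with miR-34 switched on is under 0.7 times the count with it off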); conditions: A549 miR-34 inducible, Hoechst nuclei count, 48 h
# [3] = survival rescue of mitochondrial mutant cells in low glucose, primary screen, MELAS cybrids, Rieske KO mouse fibroblasts, CellTiter-Glo (AID 1508586;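 active means mean z-score across replicates of 1.96 or higher in either the MELAS or the Rieske mutant cell line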;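 further: z relative to plate mean and SD of compound and empty wells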)
# [4] = LFS_MB_P medulloblastoma growth inhibition, cell-based, chromothripsis tumors, cisplatin or BGB combos (AID 1671449); conditions: LFS_MB_P medulloblastoma cells;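 further: cells exposed for 96 hours; 0% = vehicle DMSO and 100% = killing by high DMSO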
# [5] = HDN33 neuroblastoma growth inhibition, cell-based, chromothripsis tumors, cisplatin or BGB combos (AID 1671450); conditions: HDN33 neuroblastoma cells, stronger effect = higher value;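 further: cells exposed to compound for four days; 0% = vehicle DMSO and 100% = cell killing by high DMSO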
# [6] = ICB984 medulloblastoma cell growth inhibition, synergistic combos for chromothripsis tumors, cisplatin or BGB combos (AID 1671451; call rule not given here;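 further: cells exposed for 96 hours before readout; 0% = vehicle DMSO and 100% = killing by high DMSO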); conditions: ICB984 medulloblastoma cells, drug combinations, stronger effect = higher value
# [7] = LFS_MB_1R medulloblastoma cell growth inhibition, synergistic combos for chromothripsis tumors, cisplatin or BGB combos (AID 1671452); conditions: LFS_MB_1R medulloblastoma cells, stronger effect = higher value;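 further: cells exposed for 96 hours before readout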
# [8] = HTB85 osteosarcoma cell growth inhibition, synergistic combos for chromothripsis tumors, BGB or cisplatin IC20 combos (AID 1671453); conditions: HTB85 osteosarcoma cells, drug combinations, stronger effect = higher value;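 further: cells exposed for 96 hours before readout; 0% = vehicle DMSO and 100% = high DMSO killing control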
# [9] = CRL2098 osteosarcoma cell growth inhibition, synergistic combos for chromothripsis tumors, BGB or cisplatin IC20 combos (AID 1671454); conditions: CRL2098 osteosarcoma cells, drug combinations, stronger effect = higher value;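 further: cells exposed for 96 h before readout; 0% = vehicle DMSO and 100% = killing by high DMSO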
# [10] = HD-MB03 medulloblastoma cell growth inhibition, synergistic combos for chromothripsis tumors, BGB or cisplatin IC20 combos (AID 1671455; in the data active means inhibition above about 83%;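 further: 0% = vehicle DMSO and 100% = high DMSO as cytotoxic control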); conditions: HD-MB03 medulloblastoma cells, stronger effect = higher value
# [11] = UWB1.289 ovarian carcinoma cell growth inhibition, synergistic combos for chromothripsis tumors, BGB or cisplatin combos (AID 1671456); conditions: UWB1.289 ovarian carcinoma cells, stronger effect = higher value;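 further: cells exposed to compound for four days; 0% = vehicle DMSO and 100% = killing by high DMSO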
# [12] = LFS_MB_2R medulloblastoma cell growth inhibition, synergistic combos for chromothripsis tumors, cisplatin combos (AID 1671457); conditions: LFS_MB_2R medulloblastoma cells, stronger effect = higher value;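 further: cells exposed to compound for four days before readout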
# [13] = MDA-MB-436 breast carcinoma cell growth inhibition, synergistic combos for chromothripsis tumors, BGB or cisplatin combos (AID 1671458; call rule not given here;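 further: cells exposed for 96 hours; 0% = vehicle DMSO and 100% = killing by high DMSO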); conditions: MDA-MB-436 breast carcinoma growth inhibition, drug combinations, stronger effect = higher value
# [14] = UWB1.289_BRCA1 ovarian cancer growth, cell-based, BGB or cisplatin combinations (AID 1671459); conditions: UWB1.289 BRCA1 ovarian carcinoma, drug combinations, stronger effect = higher value
# [15] = human astrocyte viability loss, single and combined drugs, cytotoxicity control for chromothriptic childhood tumor combination screen, cell-based, BGB or cisplatin IC20 combos (AID 1671460); conditions: Human astrocytes, drug combinations, stronger effect = higher value;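 further: cells exposed to compounds for 96 hours before viability readout; 0% = vehicle and 100% = killing control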
# [16] = growth inhibition of BT084 medulloblastoma cells, cell-based, ICGC_MB145, cisplatin and BGB IC40 combos (AID 1671461); conditions: drug combinations, stronger effect = higher value;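 further: cells exposed to drugs for 96 hours; 0% = vehicle DMSO and 100% = high DMSO full killing control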
# [17] = growth inhibition of RCMB18 medulloblastoma cells, cell-based, cisplatin and BGB IC40 combos (AID 1671462); conditions: stronger effect = higher value;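 further: cells exposed to compound for four days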
# [18] = growth inhibition of CRL1545 osteosarcoma cells, cell-based, cisplatin and BGB IC20 combos (AID 1671464); conditions: stronger effect = higher value;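 further: cells exposed to compound for 96 hours before readout; 0% = vehicle DMSO and 100% = high DMSO killing control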
# [19] = liver-stage malaria parasite growth inhibition, primary screen, cell-based, HepG2, luciferase luminescence, HepG2 viability (AID 624349; in the data active means parasite load remaining mostly below about 12%, no sharp cut-off; inactive means mostly above about 10%;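 further: 100% = mean of DMSO negative control wells on the same plate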); conditions: P. berghei liver stage in HepG2, luciferase luminescence, concentration not given here; parasite load remaining: stronger effect = lower value; viability: measured here: HepG2 viability without parasites
# [20] = target: Mitogen-activated protein kinase 7 (Homo sapiens) (UniProt Q13164); assay: ERK5 transactivation activators in reporter cells, primary screen, cell-based, HTS (AID 1508626;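 active means luciferase signal above three times the same-plate solvent-only control wells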;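 further: luciferase driven by Gal4-ERK5 fusion binding five Gal4 sites before minimal TATA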); conditions: HeLa Gal4-ERK5 transactivation, 18 h, at 5 µM, stronger effect = higher value
# [21] = circadian clock period modulators, cell-based, LOPAC library, luminescence reporter (AID 2774; call rule not given here;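 further: values are relative to mean of DMSO wells on each plate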); conditions: circadian reporter cells, at 7 µM, actives lie on both sides
# [22] = test system: Hepatitis C virus NS3 helicase; assay: HCV NS3 helicase inhibitors, primary screen, biochemical, fluorescence polarization, LOPAC1280 library (AID 687035; in the data active means inhibition above about 37%); conditions: Purified HCV NS3 helicase, Cy5-dT15 ssDNA binding fluorescence polarization; stronger effect = higher value; concentration not given here
# [23] = Cy5 fluorescence quenching or enhancement artefacts, artefact control for HCV NS3 helicase inhibitor project, biochemical, LOPAC1280 (AID 687037; call rule not given here); conditions: Cy5-DNA-NS3h complex fluorescence interference counterscreen
# [24] = phospholipid biosynthesis inhibitors in animal cells, primary screen, cell-based, LOPAC library, screen 4 (AID 1347384; call rule not given here); conditions: phospholipid biosynthesis inhibition screen, at 10 µM
# [25] = viability rescue of complex I mutant cybrids, primary screen, cell-based, galactose medium, ATP luminescence (AID 1645843;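 active means z-score of at least 1.8 in each of two replicates, scored against plate mean and spread of sample wells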;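 further: positive z means more ATP and so rescue of galactose-driven cybrid death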); conditions: complex I mutant cybrid cells, 72 h, stronger effect = higher value
# [26] = stronger effect = lower value, cell number ratio, induced over uninduced
# [27] = measured here: relative caspase fold change +Dox/-Dox
# [28] = measured here: total cells with miR-34 induction, stronger effect = lower value
# [29] = measured here: total cells without miR-34 induction
# [30] = MELAS cybrid survival, CellTiter-Glo 48 h, stronger effect = higher value
# [31] = Rieske KO mouse fibroblast survival, CellTiter-Glo 72 h
# [32] = measured here: combination with BGB IC40, at 0.05 µM
# [33] = measured here: with BGB IC20 combination, at 0.5 µM
# [34] = measured here: with cisplatin IC20 combination, at 0.5 µM
# [35] = measured here: combination with cisplatin, at 0.5 µM
# [36] = measured here: combination with cisplatin, at 5 µM
# 6-phosphogluconate dehydrogenase, decarboxylating (Homo sapiens), sequence (P52209 whole entry, looked up): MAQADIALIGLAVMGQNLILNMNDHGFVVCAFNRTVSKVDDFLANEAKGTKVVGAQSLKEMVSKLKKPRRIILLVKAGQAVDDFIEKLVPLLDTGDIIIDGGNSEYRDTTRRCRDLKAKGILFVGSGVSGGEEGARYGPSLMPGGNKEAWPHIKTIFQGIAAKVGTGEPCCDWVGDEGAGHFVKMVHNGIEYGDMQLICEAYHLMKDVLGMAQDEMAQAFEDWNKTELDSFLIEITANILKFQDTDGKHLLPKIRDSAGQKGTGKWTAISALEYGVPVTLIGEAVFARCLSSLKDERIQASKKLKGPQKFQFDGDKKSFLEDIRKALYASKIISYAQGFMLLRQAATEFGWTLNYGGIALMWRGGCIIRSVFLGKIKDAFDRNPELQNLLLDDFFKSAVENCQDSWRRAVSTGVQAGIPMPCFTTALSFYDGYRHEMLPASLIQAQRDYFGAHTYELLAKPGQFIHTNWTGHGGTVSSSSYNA
# Mitogen-activated protein kinase 7 (Homo sapiens), sequence (Q13164 whole entry, looked up, the tested form may be a part): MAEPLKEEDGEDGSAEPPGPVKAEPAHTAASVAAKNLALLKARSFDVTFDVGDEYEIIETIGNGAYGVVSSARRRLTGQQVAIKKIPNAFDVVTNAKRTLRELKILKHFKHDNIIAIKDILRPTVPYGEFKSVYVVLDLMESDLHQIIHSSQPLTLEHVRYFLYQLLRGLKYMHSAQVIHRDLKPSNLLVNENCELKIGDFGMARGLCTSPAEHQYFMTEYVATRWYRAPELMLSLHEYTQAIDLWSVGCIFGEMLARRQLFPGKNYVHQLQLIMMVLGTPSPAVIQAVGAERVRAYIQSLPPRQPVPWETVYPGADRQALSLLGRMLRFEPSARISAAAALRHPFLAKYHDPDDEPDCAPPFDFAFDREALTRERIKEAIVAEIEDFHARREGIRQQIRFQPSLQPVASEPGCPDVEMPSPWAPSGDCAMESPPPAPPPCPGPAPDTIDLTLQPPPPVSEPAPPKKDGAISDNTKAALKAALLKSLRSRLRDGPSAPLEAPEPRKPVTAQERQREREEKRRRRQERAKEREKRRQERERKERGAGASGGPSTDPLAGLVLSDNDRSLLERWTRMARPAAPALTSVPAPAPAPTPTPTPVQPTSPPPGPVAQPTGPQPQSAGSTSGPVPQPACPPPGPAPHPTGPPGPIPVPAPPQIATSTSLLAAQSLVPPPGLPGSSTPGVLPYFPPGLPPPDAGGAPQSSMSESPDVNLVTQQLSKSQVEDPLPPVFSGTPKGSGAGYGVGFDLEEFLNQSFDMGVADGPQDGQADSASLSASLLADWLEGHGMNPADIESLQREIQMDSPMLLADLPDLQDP
smiles,measurement,setting,value
CN(N=O)C(=O)NC1C(O)OC(CO)C(O)C1O (stereo not given),inhibition,[1],-8.43% (inactive)
same,fold change,[2]; [26],0.895 (inactive)
same,fold change,[2]; [27],0.982
same,cell count,[2]; [28],7750
same,cell count,[2]; [29],8650
same,z-score,[3]; [30],-0.392 (inactive)
same,z-score,[3]; [31],0.645
same,inhibition,"[4]; at 0.5 µM, stronger effect = higher value",-5.09% (inactive)
same,inhibition,"[4]; measured here: combination with BGB IC20, at 0.005 µM",2.88%
same,inhibition,"[4]; measured here: combination with BGB IC40, at 0.005 µM",-23%
same,inhibition,[4]; [32],9.79%
same,inhibition,"[4]; measured here: combination with cisplatin, at 0.5 µM, stronger effect = higher value",18.7%
same,inhibition,"[4]; measured here: combination with cisplatin, at 5 µM, stronger effect = higher value",-15%
same,inhibition,"[5]; BGB combo, at 5 µM",-42.3%
same,inhibition,[5]; at 0.5 µM,-18.9% (inactive)
same,inhibition,"[5]; cisplatin combo, at 5 µM",-31.9%
same,inhibition,[5]; [33],-17.4%
same,inhibition,[5]; [34],-13.6%
same,inhibition,"[5]; single agent, at 5 µM",-38.9%
same,inhibition,"[6]; BGB IC20 combo, at 0.005 µM",-31.3%
same,inhibition,"[6]; BGB IC40 combo, at 0.005 µM",-16.7%
same,inhibition,"[6]; BGB IC40 combo, at 0.05 µM",-24.6%
same,inhibition,[6]; at 0.5 µM,-5.69% (inactive)
same,inhibition,"[6]; cisplatin combo, at 0.05 µM",-31%
same,inhibition,"[6]; cisplatin combo, at 0.5 µM",-0.064%
same,inhibition,"[6]; cisplatin combo, at 5 µM",-5.86%
same,inhibition,"[6]; measured here: 5 uM single agent, at 5 µM",-8.73%
same,inhibition,[7]; at 0.5 µM,-12.5% (inactive)
same,inhibition,[7]; [32],0.459%
same,inhibition,[7]; [35],-24.7%
same,inhibition,[7]; [36],-26.7%
same,inhibition,[8]; at 0.5 µM,-27.9% (inactive)
same,inhibition,"[8]; measured here: with BGB IC20, at 0.5 µM",-20.4%
same,inhibition,"[8]; measured here: with BGB IC20, at 5 µM",-14.4%
same,inhibition,"[8]; measured here: with cisplatin IC20, at 0.5 µM",-29.4%
same,inhibition,"[8]; measured here: with cisplatin IC20, at 5 µM",-17.4%
same,inhibition,"[8]; single agent, at 5 µM",-23.4%
same,inhibition,[9]; at 0.5 µM,-39.9% (inactive)
same,inhibition,"[9]; measured here: combination with BGB at IC20, at 0.5 µM",-31.6%
same,inhibition,"[9]; measured here: combination with cisplatin at IC20, at 0.5 µM",-51.1%
same,inhibition,[10]; at 0.5 µM,-11.6% (inactive)
same,inhibition,"[10]; measured here: combo with BGB at IC20, at 0.5 µM",-2.88%
same,inhibition,"[10]; measured here: combo with cisplatin at IC20, at 0.5 µM",-22.4%
same,inhibition,[11]; at 0.5 µM,-9.59% (inactive)
same,inhibition,"[11]; measured here: inhibition with BGB combination, at 0.05 µM",-0.199%
same,inhibition,"[11]; measured here: inhibition with cisplatin combination, at 0.05 µM",-7.77%
same,inhibition,[12]; at 0.5 µM,-6.59% (inactive)
same,inhibition,[12]; [35],-12.5%
same,inhibition,[12]; [36],-15.1%
same,inhibition,[13]; at 0.5 µM,-6.07% (inactive)
same,inhibition,"[13]; measured here: BGB combination, at 0.5 µM",-5.12%
same,inhibition,"[13]; measured here: BGB combination, at 5 µM",4.69%
same,inhibition,"[13]; measured here: cisplatin combination, at 0.5 µM",-11.2%
same,inhibition,"[13]; measured here: cisplatin combination, at 5 µM",0.976%
same,inhibition,"[14]; BGB combination, concentration series, at 5 µM",-8.48%
same,inhibition,[14]; at 0.5 µM,-13% (inactive)
same,inhibition,"[14]; cisplatin combination, concentration series, at 5 µM",0.433%
same,inhibition,[15]; at 0.5 µM,-2.34% (inactive)
same,inhibition,"[15]; measured here: combo with BGB IC20, at 0.5 µM",-2.11%
same,inhibition,"[15]; measured here: combo with cisplatin IC20, at 0.5 µM",-7.96%
same,inhibition,[16]; at 0.5 µM,9.28% (inactive)
same,inhibition,"[16]; cisplatin combination, at 0.5 µM",2.65%
same,inhibition,"[16]; cisplatin combination, at 5 µM",-74.8%
same,inhibition,"[16]; measured here: BGB IC40 combination 0.05 uM, at 0.05 µM",-4.62%
same,inhibition,"[16]; single agent, at 5 µM",14.7%
same,inhibition,[17]; at 0.5 µM,8.81% (inactive)
same,inhibition,"[17]; cisplatin combo, at 5 µM",-9.42%
same,inhibition,"[17]; measured here: BGB IC40 combination, at 0.05 µM",-16.3%
same,inhibition,[17]; [35],-21.8%
same,inhibition,"[17]; single agent, at 5 µM",-8.26%
same,inhibition,[18]; at 0.5 µM,3.09% (inactive)
same,inhibition,[18]; [33],-18.9%
same,inhibition,[18]; [34],12.7%
same,inhibition,"[18]; single agent, at 0.05 µM",-1.79%
same,inhibition,"[18]; single agent, at 5 µM",-17.1%
CN(C)CCCO[C@@H]1[C@H]2OC(C)(C)O[C@H]2O[C@@H]1[C@H](O)CO,parasite load remaining,[19],63.5% (inactive)
same,viability,[19],92.5%
same,inhibition,[1],8.75% (inactive)
same,fold change,[2]; [26],0.9 (inactive)
same,fold change,[2]; [27],1.16
same,cell count,[2]; [28],9050
same,cell count,[2]; [29],10100
same,z-score,[3]; [30],0.565 (inactive)
same,z-score,[3]; [31],-0.271
same,luciferase signal,[20],44 AU (inactive)
CSC(N)=NCCC[C@H](N)C(=O)O,period change,[21],0.125 h (inactive)
same,inhibition,[22],-3% (inactive)
same,fluorescence ratio (interference),[23],1 (inactive)
same,inhibition,[1],-13.5% (inactive)
same,fold change,[2]; [26],1.1 (inactive) and 0.994 (inactive)
same,fold change,[2]; [27],0.973 and 0.749
same,cell count,[2]; [28],11000 and 6220
same,cell count,[2]; [29],10000 and 6260
same,outcome,[24],inactive
same,z-score,[25],0.215 (inactive)
